The list is not random: actives were taken first. Their share in the collection is about 3.1%.
Tau fibril FP: blocks human tau fibril formation measured by polarization. P10636. K18 P301L tau heparin fibrillization, Alexa594 FP, 6 h. 0.39% of 280,000 active. Potency, µM (highest dose often 57.7 µM), inactives show at the top dose activity, negative = inhibition, most hits filed as inhibitors. AID 1468; also: potency is read from the fitted curve at half-maximal effect; % is scaled to controls: 0 for no effect and ±100 for the full control effect; nearly all actives have a fitted effect of over 55% in size
Target sequence (P10636 561-689 P618L limits assumed): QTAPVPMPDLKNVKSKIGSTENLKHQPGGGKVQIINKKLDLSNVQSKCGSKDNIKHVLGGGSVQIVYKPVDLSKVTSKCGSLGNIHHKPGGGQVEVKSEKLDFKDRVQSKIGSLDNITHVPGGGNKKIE
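K18 P301L tau (15 uM unlabeled/0.24 uM Alexa 594-labeled, final) + compound + heparin 20 uM final; 100 mM NaOAc pH 7; 6 hr 37 C; ThT 30 uM final added, 1 hr RT; FP ex 555/em 632 nm.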
TRb-SRC2 inh: inhibitors of human thyroid hormone receptor beta-SRC2 interaction; P10828; TRbeta-SRC2 peptide binding, fluorescence polarization; receptor liganded with 1 µM T3; Potency, µM (doses to about 106 µM), without a hit: at the top dose activity change, negative = inhibition, hits mostly inhibitors; 0.065% of 280,000 active;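 also: potency is read from the fitted curve at half-maximal effect; plate controls were bound peptide for no effect and peptide without receptor for full effect; nearly all actives have a fitted effect of over 50% in size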
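Read-out is fluorescence polarization (555 nm excitation, 632 nm emission) of a Texas Red SRC2 coactivator peptide; loss of signal reflects blocked binding to human TRb ligand-binding domain in the presence of 1 uM T3.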
TR SRC2 fluor cs: Texas Red fluorescence interference in TRb-SRC2 counter-screen. AID 1479. TRb/SRC2 Texas Red total fluorescence interference. Potency, µM (series often up to 106 µM), without a hit: top-dose fluorescence change, negative = quenching. 0.29% of 280,000 active; active = well fitted curve in either direction with a large enough effect; inconclusive = small, poorly fitted or top-dose-only effect; also: potency is read from the fitted curve at half-maximal effect; % is scaled to controls: 0 for no effect and ±100 for the full control effect
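Human TRb ligand-binding domain at 0.6 uM with 20 nM Texas Red SRC2 peptide in Tris buffer containing 1 uM T3 and 5% DMSO, incubated with compound 5 h at ambient temperature. Total fluorescence (555/632 nm) calculated as parallel + 2 × perpendicular.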
Tau fibril ThT: blocks human tau fibril formation measured by thioflavin T; 2.1% of 270,000 active; Potency, µM (highest dose often 57.4 µM), for the others: top-dose activity, negative = inhibition, usual class: inhibitors; AID 1460; recombinant tau K18 P301L, heparin-induced fibrillization, ThT fluorescence; P10636; also: potency is read from the fitted curve at half-maximal effect; % is scaled to controls: 0 for no effect and ±100 for the full control effect; nearly all actives have a fitted effect of over 55% in size
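Fibril formation assay: tau K18 P301L at 15 uM with trace Alexa 594 label, heparin inducer 20 uM, pH 7 sodium acetate buffer, 37 C for 6 hr; endpoint ThT signal.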
RGS12 GoLoco inh-1: inhibitors of human Gai1-RGS12 GoLoco interaction (red fluorophore); P63096; Gai1:RGS12 GoLoco peptide FP, rhodamine, 10 min; Potency, µM (titrated, usually from 61.6 µM), for inactives: at the highest dose activity, negative = inhibition, hits mostly inhibitors; 0.44% of 230,000 active; AID 880; active = well fitted inhibition curve with a large enough effect, not every such curve was filed as active; inactive = no such curve, though single readings can be large or run the other way; also: potency is read from the fitted curve at half-maximal effect; % is scaled to controls: 0 for no effect and ±100 for the full control effect; nearly all actives have a fitted effect of over 30% in size
Target sequence (P63096 whole entry, looked up): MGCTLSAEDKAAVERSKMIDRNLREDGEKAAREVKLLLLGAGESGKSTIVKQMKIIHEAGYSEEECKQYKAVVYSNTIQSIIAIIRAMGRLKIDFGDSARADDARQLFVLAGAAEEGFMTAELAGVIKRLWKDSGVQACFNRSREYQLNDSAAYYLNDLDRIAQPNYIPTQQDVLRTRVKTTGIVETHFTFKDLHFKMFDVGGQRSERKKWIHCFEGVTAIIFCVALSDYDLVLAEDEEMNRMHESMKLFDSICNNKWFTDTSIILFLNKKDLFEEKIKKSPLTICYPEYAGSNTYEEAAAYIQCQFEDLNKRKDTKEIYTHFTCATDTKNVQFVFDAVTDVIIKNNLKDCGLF
Tau fluor cs: counter-screen for tau fibril formation inhibitors. tau K18 P301L (four-repeat tau fragment) Alexa594 fluorescence, heparin fibrillization. Potency, µM (highest dose often 57.7 µM), for inactives: top-dose activity change, negative = decrease. 0.93% of 280,000 active; also: potency is read from the fitted curve at half-maximal effect; % is scaled to controls: 0 for no effect and ±100 for the full control effect; nearly all actives have a fitted effect of over 55% in size
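Human K18 P301L tau (15 uM unlabeled plus 0.24 uM Alexa 594-labeled, final) in 100 mM sodium acetate pH 7 was mixed with compound and 20 uM heparin and incubated 6 hr at 37 C.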
RGS12 GoLoco inh-2: disrupts Gai1 binding to human RGS12 GoLoco peptide | shares compounds with RGS12 GoLoco inh-1 | Gai1/rhodamine-RGS12 GoLoco peptide fluorescence polarization | Potency, µM (highest dose often 57.1 µM), for inactives: at the highest dose activity, negative = inhibition, hits mostly inhibitors | 50% of 110 active | AID 2390
Starred values were filed as active, the others as inactive; ? = inconclusive; · = not tested or not shown; [ ] = another dose, or the depositor's remark. Unless noted, calls follow the shape of the dose curve; as a rule, active = well fitted curve in the direction sought with a large enough effect; inconclusive = small, poorly fitted or top-dose-only effect, or another doubt; inactive = no such curve, though single readings can be large; an effect the other way counts as inactive or inconclusive.

SMILES	Tau fibril FP	TRb-SRC2 inh	TR SRC2 fluor cs	Tau fibril ThT	RGS12 GoLoco inh-1	Tau fluor cs	others
O=C(NCC1CCCO1)Nc1cc(Cl)cc(Cl)c1 (centres undefined)	?	0%	-2%	-1%	16%	-19%
COc1cc(SC#N)ccc1N=Cc1c(C)[nH]n(-c2ccc(C)cc2C)c1=O	?	9%	-5%	14µM*	16%	-21%
CCN(CC)c1ccc(NC(=S)NC(=O)c2cccs2)cc1	19%	-8%	-2%	6.3µM*	11%	13µM*[quencher]
CCn1c(=O)cc(OCC(=O)N(C)c2ccccc2F)c2ccccc21	-11%	-7%	1%	-15%	-7%	-14%
C[n+]1ccc(/C=C/c2ccccc2O)c2ccccc21	-5%	-4%	-1%	?	-47%	-14%
CCC1(C)Cc2c(sc3nc(SCC(=O)c4ccccc4)[nH]c(=O)c23)CO1 (centres undefined)	-7%	6%	-4%	-11%	9%	-15%
C=CCOc1ccc(/C=C2\SC(=S)N(C(C(=O)O)c3ccccc3)C2=O)cc1 (centres undefined)	-6%	0%	-1%	22µM*	-3%	-4%
COC(=O)CN1C(=O)C(C)(C)c2cc(S(=O)(=O)NCc3ccc(Cl)cc3)ccc21	1%	-3%	1%	-3%	·	-14%
CCCCOC(=O)C1=C(C)NC2(O)c3ccccc3C(=O)C12O (centres undefined)	?	0%	-3%	10µM*	1%	-11%
O=C(Nc1ccc(Br)cc1)c1cc(S(=O)(=O)NC2CCCC2)ccc1F	?	11%	-2%	7%	·	?
CCOC(=O)c1ccc(NC(=O)CSc2nccn2C)cc1	-5%	1%	0%	?	10%	-18%	RGS12 GoLoco inh-2=36%
O=C(N/N=C/c1cn(-c2ccccc2)nc1-c1cc2ccccc2o1)c1ccccc1Br	7%	11%	14%	6%	-4%	4%
CCc1ccc(C(=O)CSC2=C(C#N)C(c3ccco3)C(C(C)=O)=C(C)N2)cc1 (centres undefined)	10%	6%	5%	?	24%	?
COc1ccc(NC(=O)c2c(NCc3ccc(C)o3)sc3c2CCCCC3)c(OC)c1	?	-25%	112µM*[quencher]	18µM*	·	?
C=CCn1c(N)c(C(=O)NC2CCCCC2)sc1=S	12%	-8%	-1%	1%	4%	-7%
Cc1ccccc1OCc1nnc(SCC(=O)Nc2ccc3c(c2)oc2ccccc23)n1C	-7%	-21%	-2%	?	8%	-26%	RGS12 GoLoco inh-2=11%
CSc1nnc(C)c(/C=C/Nc2ccc(C)cc2)n1	2%	4%	-5%	5µM*	17%	-23%
CCC(O)c1cc2c(cc1NC(=O)c1cccc(Br)c1)OCCO2 (centres undefined)	-10%	6%	-9%	-7%	·	-23%
COc1ccc(CNCC(O)(c2ccc(Cl)cc2)c2ccc(Cl)cc2)cc1OC	12%	3%	3%	-10%	1%	-24%
Cc1oc(C)c2c(=O)ccc3c(c12)OC(N)=C(C#N)C3c1ccccc1 (centres undefined)	?	-4%	6%	25µM*	74%	?
O=C(Oc1ccccc1C(=O)Nc1ccccc1)c1ccc(Br)c([N+](=O)[O-])c1	?	-10%	-1%	10µM*	-1%	?
C=CC(C1=CC(=O)C(OC)=CC1=O)c1ccc(OC)cc1 (centres undefined)	?	4%	0%	16µM*	-30%	?
C=CCn1c(=O)[nH]c2nc3cc(N=CN(C)C)c(C)cc3nc2c1=O	7%	-9%	-2%	·	28µM*	1%	RGS12 GoLoco inh-2=28µM*
CC1c2ccccc2CN1CC1=NCCN1 (centres undefined)	-13%	-3%	1%	?	25µM*	-10%	RGS12 GoLoco inh-2=?
COc1ccc(C(CC(=O)NCc2ccccc2)N2Cc3ccccc3C2=O)cc1 (centres undefined)	7%	6%	-1%	8%	·	-5%
SMILES	Tau fibril FP	TRb-SRC2 inh	TR SRC2 fluor cs	Tau fibril ThT	RGS12 GoLoco inh-1	Tau fluor cs	others
COc1cc(OC)c2c(-c3cccc(-c4ccc(O)cc4)c3)cc(=O)oc2c1	?	3%	-2%	?	9%[88.7 µM]	22µM*[quencher]
Cc1c(N2C(=O)/C(=C\C3CC=CCC3)SC2=S)c(=O)n(-c2ccccc2)n1C (centres undefined)	?	-1%	-6%	?	93%	-15%
O=C(O)c1ccc(COc2ccc(/C=N/NC(=O)c3cccs3)cc2)cc1	-12%	0%	-1%	?	10µM*	-17%	RGS12 GoLoco inh-2=?
CCN1C(=O)c2ccccc2S(=O)(=O)c2ccc(C(=O)NCc3ccc(F)cc3)cc21	-11%	0%	3%	-6%	·	?
CC(C)OCCCNC(=O)C(=O)N/N=C/c1ccc(OCc2ccccc2)cc1	-4%	-1%	-2%	?	-15%	13%
CC(C)C(=O)Nc1cc(S(=O)(=O)Nc2ccc(Cl)cc2)ccc1Cl	-12%	1%	-3%	-3%	·	-27%
CCCc1nn2c(N)c(/C=C3\C=Nc4ccccc43)c(=O)nc2s1	-10%	-3%	-9%	8.9µM*	4%	?
CCC(=O)c1cn(CC(=O)OC)c2ccccc12	6%	1%	1%	-8%	6%	-5%
Nc1ccc2nc3c(=O)n(CCc4ccccc4)c(=O)[nH]c3nc2c1	?	-6%	-9%	·	18µM*	?	RGS12 GoLoco inh-2=13µM*
Cc1cc(C)nc(SCC(=O)N/N=C/c2cccn2-c2cccc(C(F)(F)F)c2)n1	8%	-21%	1%	-6%	-34%	-3%
Clc1ccc(-c2noc3ncnc(NC4CCCCC4)c23)cc1	-11%	1%	-1%	-7%	·	-19%
Cc1ccccc1NC(=S)Nc1ccc2cn[nH]c2c1	-6%	0%	-3%	?	7%	-12%
C/C(=N\NC(=O)CCc1c(C)n[nH]c1C)c1ccc([N+](=O)[O-])cc1	0%	1%	-6%	-18%	2%	-7%
CC(=O)C1=C(C)NC(SCC(=O)c2cc(Cl)ccc2Cl)=C(C#N)C1c1ccco1 (centres undefined)	?	-11%	3%	28µM*	50%	?
O=C(O)c1ccc(Nc2ncnc3c2cnn3Cc2ccccc2)cc1	-4%	4%	-5%	3%	10%	0%
CCCc1n(CC(O)COCC2CC=CCC2)c2ccccc2[n+]1C (centres undefined)	0%	0%	-2%	-9%	-1%	-5%	RGS12 GoLoco inh-2=14µM*
